Source: PubChem BioAssay (several laboratories)
CCHFV vOTU inh – blocks the CCHF virus ovarian tumor domain protease; CCHFV vOTU protease, Pep-AMC fluorescence; inhibition, % at 11.5 µM; 370,000 compounds, 0.55% hits; in the data active = inhibition above about 30%; also: 0% = vehicle wells with enzyme and 100% = no enzyme wells
PrPC TRFRET – cell surface PrPC inhibition, primary TR-FRET screen. inhibition, % at 13.8 µM. 370,000 compounds, 0.43% hits. P04156. AID 720596. TR-FRET read-out; in the data active = inhibition above about 24%; also: 0% = median of the test wells and 100% = reference compound wells
BH1578 lux ind – induces V. cholerae light production without autoinducers; 350,000 compounds, 0.16% hits; activation, % at 18.7 µM; V. cholerae BH1578 lux reporter, luminescence, 6 h; AID 588436; in the data active = activation mostly above about 9.7%, no sharp cut-off
Y pestis TopoI – Y. pestis Topo-I inhibition via cleavage products. Y. pestis Topo-I cleavage product accumulation, plate reader. 360,000 compounds, 0.064% hits. activity, % at 10 µM. AID 504884; in the data active = activity above about 50%, passing the limit was not always enough
PrPC confirm – cell surface PrPC inhibition, TR-FRET confirmation. shares compounds with PrPC TRFRET. cell surface PrPC level. inhibition, % at 13.8 µM. 1,500 compounds, 65% hits; in the data active = inhibition above about 25%
LD9 tox – LD9 cell cytotoxicity, PrPc inhibitor counter-screen | 1,500 compounds, 29% hits | inhibition, % at 13.8 µM | shares compounds with PrPC TRFRET | AID 743201 | LD9 cells cytotoxicity, luminescence viability; in the data active = inhibition above about 9.5%
An asterisk follows results filed as active; i = inactive; nt = no result given. Shown are actives, neighbours in structure and some others; about 1.1% of the full set was active somewhere.

SMILES | CCHFV vOTU inh | PrPC TRFRET | BH1578 lux ind | Y pestis TopoI | PrPC confirm | LD9 tox
O=C(COc1ccccc1)N1CCN(C(=O)COc2ccccc2)CC1 | nt | nt | -0.2 | 3.2 | nt | nt
S=c1nc(-c2ccccc2)n(CCCn2ccnc2)c2c1CCCC2 | 12.3 | 46.8* | -0.2 | -8.1 | 45.7* | -1.8
O=C(NCc1cccs1)c1cc(-c2ccccc2)nn1CC1CC(c2cccnc2)=NO1 (stereo not drawn) | 0.1 | 1.0 | i | 15.2 | nt | nt
CCOC(=O)c1c(C)n(-c2ccccc2)c2ccc(O)cc12 | -6.1 | 27.5* | i | 20.3 | -2.2 | -8.1
CCc1ccc(CN(C)C(=O)c2cc(COc3cncc(Cl)c3)on2)cc1 | 5.6 | 7.3 | -0.8 | 33.9 | nt | nt
COC(=O)CSc1nc(COc2ccccc2)nc2ccccc12 | 13.1 | 49.0* | -0.3 | -18.0 | 65.9* | -6.4
CCCCn1nnnc1NCc1ccc(C)cc1 | -4.1 | 9.3 | 0.2 | -19.3 | nt | nt
COc1ccc(C(=O)NC(=S)Nc2ccc(CN3CCOCC3)cc2)cc1 | 16.3 | 12.6 | i | 11.4 | nt | nt
C[C@@H]1C[C@H]2O[C@@H]2/C=C\C=C\C(=O)Cc2cc(O)cc(O)c2C(=O)O1 | -7.0 | 81.2* | nt | nt | 47.7* | 61.2*
COc1ccc(CNC(=O)CN(C(=O)c2csnn2)c2ccc3c(c2)OCCO3)cc1 | -4.1 | 1.1 | -0.2 | -5.0 | nt | nt
O=c1[nH]c(C2CCCN(S(=O)(=O)c3ccc(F)cc3)C2)nc2c1nnn2Cc1ccccc1 (stereo not drawn) | -5.2 | -6.3 | i | 21.5 | nt | nt
Cn1c(CCN2CCN(c3ccccn3)CC2)nc2cc(NC(=O)COc3ccc([N+](=O)[O-])cc3)ccc21 | 7.6 | 6.2 | -0.3 | 13.2 | nt | nt
O=C(CN1CCCCC1)Nc1cccc(Cl)c1 | -15.2 | -6.0 | -0.6 | 0.9 | nt | nt
COC(=O)C1=C(C)N(CC(C)C)C(=S)NC1c1cccc(OC)c1 (stereo not drawn) | 6.3 | -4.0 | nt | nt | nt | nt
COc1ccc(NC(=O)c2cc(-c3cc(Cl)ccc3C)n[nH]2)cc1OC | 1.0 | 25.0* | i | -2.4 | 28.2* | 15.2*
O=Cc1ccc(-n2cc(C=O)c3ccccc32)cc1 | 11.4 | 11.5 | 0.4 | 5.3 | nt | nt
O=C(Nc1ccc(N2CCOCC2)cc1)c1cc2c(s1)CCCCC2 | 13.1 | 25.0* | i | 2.7 | 12.4 | 11.9*
c1ccc(Cc2nn[nH]n2)cc1 | 10.2 | 6.8 | nt | 1.7 | nt | nt
CCOC(=O)c1cnc2c(cnn2C)c1NCCC#N | -1.8 | 3.4 | -3.1 | -0.7 | nt | nt
O=c1nc(SCc2cccc(C(F)(F)F)c2)nc2ccccn12 | 8.1 | 34.0* | -0.2 | 7.2 | 15.7 | -3.3
CC(=O)N1CCCc2ccccc21 | -1.1 | 1.5 | 1.7 | -1.4 | nt | nt
CN(C(=O)COC(=O)c1ccccc1Nc1ccccc1)c1c(N)n(Cc2ccccc2)c(=O)[nH]c1=O | 4.6 | 29.5* | 0.0 | 19.3 | 37.9* | -8.4
Cc1ccc2[nH]c3c(c2c1)CN(C(=O)CN1CCSCC1)CC3 | -4.5 | 0.7 | -8.3 | nt | nt | nt
O=C(Nc1cccc(S(=O)(=O)Nc2ccc(Cl)cc2)c1)c1cc2c(s1)CCCC2 | 10.6 | 26.5* | -0.4 | 1.3 | 32.1* | -3.1
Cc1cccc2c(=O)c(-c3ccc4c(c3)OCO4)c(NC(=O)c3ccco3)oc12 | 18.8 | 63.5* | 0.4 | -6.9 | 66.5* | -6.8
SMILES | CCHFV vOTU inh | PrPC TRFRET | BH1578 lux ind | Y pestis TopoI | PrPC confirm | LD9 tox
Cc1[nH]c2ccccc2c1/C=N/Nc1nc2ccccc2[nH]1 | -1.8 | 29.9* | i | -24.2 | 6.3 | 11.8*
O=C(Nc1ccc(Cl)cc1)Nc1ccc(Cl)c(Cl)c1 | -1.6 | 7.5 | nt | nt | nt | nt
O=C(COc1nsnc1N1CCOCC1)Nc1ccc([N+](=O)[O-])cc1 | 9.0 | -0.8 | 0.2 | -10.3 | nt | nt
COc1cc(OC)cc(C(=O)Nc2cccc(N3CCCC3)c2)c1 | -0.1 | -7.5 | -5.0 | 1.2 | nt | nt
CN(C)c1ccc(Sc2ccc3nc(N)nc(N)c3c2)cc1 | -7.4 | 32.9* | 0.6 | -2.9 | 34.9* | 15.4*
C=CCn1c(O)c(C(CC)=Nc2ccc3c(c2)CCC3)c(=O)[nH]c1=O | -3.6 | 2.6 | -1.2 | 4.5 | nt | nt
Cc1c(-c2ccccc2Br)nc2ccccc2c1C(=O)O | -7.9 | -3.2 | 1.2 | -3.5 | nt | nt
Cc1cc(SCC(=O)N2CCCC2=O)nc2c(C)cccc12 | -5.2 | 13.7 | i | -6.3 | nt | nt
O=C(Nc1ccc2c(c1)OCO2)c1cc(C2CCCCN2S(=O)(=O)c2ccccc2)on1 (stereo not drawn) | 18.0 | 47.2* | -1.0 | 23.7 | 40.4* | -0.1
COc1ccc(C(=O)c2c3ccc(OC)cc3[n+]([O-])n2Cc2ccc(C(N)=O)cc2)cc1 | 7.1 | -12.8 | -0.6 | 12.2 | nt | nt
CCCCCc1c(CC)ncn1CCc1ccccc1OC | 26.6 | 28.9* | nt | nt | 19.4 | 22.1*
O=C(NCCc1ccccc1)c1cc2sccc2n1Cc1ccccc1 | 20.4 | 10.4 | i | 36.3 | nt | nt
CCOC(=O)CSc1nc2cc(OCC)ccc2cc1C#N | 8.3 | -3.8 | 1.6 | 4.6 | nt | nt
CCCC(=O)NC(c1ccc(OC)cc1)c1ccc2cccnc2c1O (stereo not drawn) | 2.4 | 27.2* | -0.3 | 9.4 | 26.0* | 31.7*
CNC(=O)c1cc(Oc2ccc(NC(=O)Nc3ccc(Cl)c(C(F)(F)F)c3)cc2)ccn1 | 11.4 | 26.9* | -4.5 | -21.6 | 17.3 | 5.9
NCCCNc1nc(N)c([N+](=O)[O-])c(NC2CCCCC2)n1 | 2.2 | 66.4* | i | -1.5 | 78.8* | 24.7*
CC(C)(C)c1ccc(Cn2nnc3c(=O)[nH]c(C4CCN(C(=O)Cc5cccs5)CC4)nc32)cc1 | 18.5 | 3.8 | -0.8 | 41.4 | nt | nt
Cc1cc(C(=O)NNc2ccc(Cl)cc2)no1 | 12.8 | 30.9* | i | -5.4 | 33.2* | -1.6
O=C(CSc1nnc(COc2ccc(Cl)cc2)n1Cc1ccco1)Nc1ccc2c(c1)OCO2 | 2.3 | 25.0* | nt | nt | 21.8 | 2.7
CC1CC(C)C(=NNC(N)=O)C(C(O)CC2CCC(=O)NC2=O)C1 (stereo not drawn) | -4.6 | 84.0* | i | -3.3 | 43.3* | 15.2*
CC(C)CC(N)c1csc(Nc2ncccn2)n1 (stereo not drawn) | -8.3 | 41.5* | -0.2 | 6.7 | 50.1* | -1.3
O=c1[nH]c(=O)n(Cc2ccco2)c2c1C(C(F)(F)F)(C(F)(F)F)N=C(Cc1ccccc1)N2 | 2.9 | 56.4* | i | 1.6 | 46.6* | 8.2
CCCCCCCCCCCCCCCC[N+](C)(C)CC | 23.2 | 26.2* | -0.7 | -15.7 | 35.9* | 13.8*
CCn1cc(C(=O)OCC(=O)N2C(C)CCCC2C)c(=O)c2ccc(C)nc21 (stereo not drawn) | -3.1 | -1.9 | i | 6.1 | nt | nt
CN(C)S(=O)(=O)c1cccc(NC(=O)CN2C(=O)NC(CCc3ccccc3)C2=O)c1 (stereo not drawn) | 14.3 | 7.3 | 0.6 | 10.9 | nt | nt
O=C(O)COc1ccccc1/C=N/NC(=O)Cc1ccccc1 | -12.1 | -5.9 | i | -1.4 | nt | nt
CCCCC(=O)NC(c1ccccc1)c1ccc2cccnc2c1O (stereo not drawn) | 7.3 | 29.1* | 0.8 | -1.0 | 26.9* | 19.2*
